Experimental findings from PubChem BioAssay AID488969 (Vanderbilt High Throughput Screening Facility, 2010) are described below.

The structures appear in SMILES notation. Whole data set: some 110,000 compounds, median “z-score” near -0.1, cut for the highest 2% near 2. What follows is part of a selection rich in the highest values, with near analogues and random picks from the rest. Active and inactive are the calls of the source.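 How the source made its calls: active means z-score in the third read window above 3 or below -3; inactive means the rest.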

The target in this assay is Metabotropic glutamate receptor 8 (Rattus norvegicus) (UniProt P70579). Put plainly: rat mGluR8 modulators via GIRK flux, primary screen, cell-based, thallium flux, HTS (AID 488969). Particulars: HEK293 rat mGluR8, GIRK (G protein-gated inwardly rectifying potassium channel) thallium flux, FluoZin2; at 10 µM; stronger effect = higher value; submaximal glutamate (EC20) added with thallium.
Metabotropic glutamate receptor 8 (Rattus norvegicus), sequence (P70579 whole entry, looked up): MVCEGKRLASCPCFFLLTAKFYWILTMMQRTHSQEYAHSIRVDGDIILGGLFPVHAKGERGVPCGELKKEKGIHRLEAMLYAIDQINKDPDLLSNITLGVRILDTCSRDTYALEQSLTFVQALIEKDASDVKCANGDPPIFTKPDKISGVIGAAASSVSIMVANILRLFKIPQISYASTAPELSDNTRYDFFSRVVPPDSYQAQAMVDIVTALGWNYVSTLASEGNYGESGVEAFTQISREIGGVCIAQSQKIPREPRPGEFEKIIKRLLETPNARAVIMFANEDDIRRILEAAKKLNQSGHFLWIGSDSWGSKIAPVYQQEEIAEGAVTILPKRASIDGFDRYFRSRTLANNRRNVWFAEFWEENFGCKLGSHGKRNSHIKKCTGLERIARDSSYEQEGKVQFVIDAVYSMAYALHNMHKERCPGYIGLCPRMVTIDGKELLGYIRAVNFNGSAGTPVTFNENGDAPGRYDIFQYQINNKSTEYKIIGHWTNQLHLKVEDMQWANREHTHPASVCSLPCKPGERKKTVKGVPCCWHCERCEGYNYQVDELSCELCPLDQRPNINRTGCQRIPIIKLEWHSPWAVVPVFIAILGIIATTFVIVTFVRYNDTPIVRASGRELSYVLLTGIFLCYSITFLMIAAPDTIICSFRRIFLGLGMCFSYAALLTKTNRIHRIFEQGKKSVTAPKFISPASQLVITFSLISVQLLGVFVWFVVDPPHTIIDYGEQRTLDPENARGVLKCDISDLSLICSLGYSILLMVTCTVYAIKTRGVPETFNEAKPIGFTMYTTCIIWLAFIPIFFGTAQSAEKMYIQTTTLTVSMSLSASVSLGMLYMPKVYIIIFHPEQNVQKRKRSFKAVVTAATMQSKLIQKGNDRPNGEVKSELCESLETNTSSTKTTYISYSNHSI
The compound `NS(=O)(=O)c1ccc(NC(=S)NC(=O)c2ccco2)cc1` returned a z-score of -0.0865.
In turn, `COc1cccc(/C=N/NC(=O)C(=O)N2CCCC2)c1OC` returned a z-score of -0.494.
In turn, `CC1=CC(C)(C)Nc2ccc(OC(=O)CN3C(=O)C4CCCCC4C3=O)cc21` (stereo unspecified) registered a z-score of 1.08.
The value for `Cc1cc(Cl)ccc1OCCCC(=O)NCC1CCCO1` (stereo unspecified) was -0.79; that for `Cc1cc2cc(C)c3nnc(SCC(=O)N4CCc5ccccc54)n3c2cc1C` was -0.31.
Take `C=CCONC(=O)c1cc(OCC(F)(F)F)ccc1OCC(F)(F)F`: the z-score was -0.0898.
Turning to `O=c1c2cc(Cl)ccc2[nH]c(=S)n1Cc1ccco1`, the z-score was 16.1 (active).
The value for `O=C(c1ccccc1)c1ccc(Oc2ncccn2)cc1` was -0.321; that for `CC1=NN(c2ccccc2)C(=O)C1N=Nc1ccc(N)cc1` (stereo unspecified) was -0.073.
In turn, `O=C(CCCOc1ccc(Cl)cc1Cl)Nc1cccnc1` registered a z-score of -0.0915.
The value for `O=C(/C=C/c1ccc(F)cc1)c1ccccc1Br` was -0.272.
Next, `O=c1c2cc(N3CCOCC3)ccc2[nH]c(=S)n1CCCN1CCCC1`: -0.171; `C=CCSc1nnc(NC(=O)c2cccc(S(=O)(=O)N(C)c3ccccc3)c2)s1`: 0.542; `Cc1ccc2cc(CN(Cc3ccco3)C(=O)c3ccccc3)c(=O)[nH]c2c1C`: -0.385.
As for `COc1cc(/C=C2/C(=O)N(c3ccccc3)N=C2C)ccc1OS(=O)(=O)c1ccccc1`, the z-score was -0.322.
Next, `Cc1cccc(C)c1NC(=O)C(NC(=O)c1ccccn1)c1ccccc1[N+](=O)[O-]` (stereo unspecified): 0.95; `O=C(CSc1ccc2nnc(-c3ccc(Cl)cc3)n2n1)N1CCCc2ccccc21`: 0.00121; `O=C(CNC(=S)NC(=O)c1ccc(Cl)cc1)c1ccccc1`: 1.87.
The value for `COc1ccc(C2Nc3ccccc3C(=O)N2Cc2ccco2)cc1COc1ccc(F)cc1` (stereo unspecified) was -0.406; that for `NC(=O)CSc1ncc(-c2ccccc2)[nH]1` was 0.142.
Next, `NNc1nc2c(F)cc(F)cc2s1`: -0.193; `O=C(Nc1ccccc1)c1ccccc1NS(=O)(=O)c1ccc(Cl)s1`: -3.39 (active).
In turn, `CCOC(=O)C(NCCCO)c1ccccc1` (stereo unspecified) showed a z-score of -0.247.
`CCOC(=O)C1CCCN(C(=O)CSc2nccn2C)C1` (stereo unspecified) displayed a z-score of 2.87.
Regarding `Cc1cc(C)c(OCCCCCNCCO)c(C)c1`, the z-score is 1.43.
The value for `CCOc1ccc(N2C(=O)CC(SC(=NC)Nc3ccc(F)cc3)C2=O)cc1` (stereo unspecified) was 3.7 (active); that for `COc1ccccc1OCC(O)Cn1c(=N)n(Cc2ccccc2)c2ccccc21` (stereo unspecified) was 0.691; that for `Cc1c(C#N)c2ncn(Cc3ccccn3)c(=O)c2n1-c1ccccc1` was -0.89.
Next, `Clc1cccc(-c2cc3nc4c(c(N5CCN(c6cnccn6)CC5)n3n2)CCCC4)c1`: -0.109; `Cc1cc(C(=O)N=Nc2c(O)n(C(C)C)c3ccccc23)n[nH]1`: 0.232.
In the case of `CN(C(=O)c1ccccn1)c1nnc(-c2ccccn2)s1`, the z-score came out at 2.29.
Next, `COc1ccc(-c2nnc(-c3cccs3)o2)cc1OC`: -0.0864; `Cc1ccccc1S(=O)(=O)c1c(C)cc(C)n(C(C)C)c1=O`: -0.131.
Next, `CN1C(=O)COc2ccc(C(=O)c3oc4ccccc4c3-c3cnc4c(c3)COc3ccccc3-4)cc21`: -0.142.
Next, `Cc1[nH]n(-c2ccc(F)cc2)c(=O)c1/C=N/c1sc2c(c1C#N)CCCC2`: 13 (active); `CC(=O)CCc1oc2ccc(NC(C)=O)cc2c1-c1ccc(C)o1`: -0.484; `N=c1c(C(=O)NCc2ccco2)cc2c(=O)n3ccccc3nc2n1Cc1ccccc1`: 1.15.
Regarding `O=C(Cc1cccs1)N(Cc1ccco1)C1(C(=O)NC2CCCCC2)CCCCC1`, the z-score is 1.89.
`CCOc1ccc(-n2c(SCc3nc(-c4cccs4)no3)nnc2-c2ccncc2)cc1`: the z-score was 7.31 (active).
As to `CC(C)(C)C(=O)Nc1cccc(C(=O)c2cccc(NC(=O)C(C)(C)C)c2)c1`, the z-score was -0.249.
In the case of `CCOc1ccccc1N1C(=O)CC(N(O)c2ccccc2)C1=O` (stereo unspecified), the z-score came out at -0.0542.
As for `COc1ccc(-c2csc(-c3cc4ccccc4oc3=N)n2)cc1`, the z-score turned out to be -0.00953.
The value for `COc1ccc2nc(NC(=S)N(C)C)sc2c1` was 14.8 (active); that for `CN(c1ccc(C(=O)NCCSCc2ccco2)cc1)S(C)(=O)=O` was -0.396.
The value for `COc1ccc(OCC(=O)N/N=C/c2ccsc2)cc1` was 0.604; that for `CCN(CC)c1ccc(NS(=O)(=O)c2ccc3c(c2)oc(=O)n3C)c(C)c1` was 0.308; that for `COc1cc(C)c(S(=O)(=O)Nc2ccc(CC(=O)O)cc2)cc1C` was 2.01.
In turn, `O=C(Nc1ccccc1)N(C1=NCCCCS1)c1cccc2ccccc12` came in with a z-score of -0.463.
Next, `Cc1noc(C(=O)NCc2ccccc2)c1Cl`: -0.324.
The value for `O=c1[nH][nH]c(-c2ccccc2)c1C=Nc1ccccc1` was -0.278; that for `O=C(Cc1ccc(Cl)cc1)NC(=S)Nc1ccccc1N1CCOCC1` was 0.883; that for `C=C(C)CNC(=S)N/N=C(\C)c1ccc(OC)cc1` was -1.56.
For the compound `COC(=O)c1sc2nc(SCc3ccccc3C#N)n(N)c(=O)c2c1C`, the z-score was 0.247.
As to `COc1ccc(C(=O)NNC(=S)NC(=O)c2cc(-c3ccccc3)nc3ccccc23)cc1`, the z-score was found to be 2.35.
For the compound `Cc1cc(C)n(-c2ccc(C(=O)OCC(=O)Nc3ccc(Cl)cc3[N+](=O)[O-])cc2)n1`, the z-score is -0.362.
The value for `O=C(NCC1(c2ccccc2)CCCC1)c1ccc(Br)o1` was -0.309.
